Measured values as given in PubChem BioAssay.
Values joined by “and” are separate entries in the source; they are usually repeats but may differ in a detail not shown here. Identical values can stand only once. Some structures have more than one record in an assay (separate samples or runs), and their calls can disagree. Active and inactive are the calls of the source.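 Rule for the calls, unless noted: active = mean z-score across replicates of 1.96 or higher in either the MELAS or the Rieske mutant cell line; inactive = the rest.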

Experiment: viability loss with induced miR-34 in A549 – imaging, A549 dox-inducible miR-34, nuclei and caspase counts, primary screen (AID 1347080)
Details: A549 miR-34 inducible, Hoechst nuclei count, 48 h; measured here: total cells without miR-34 induction

Structure (SMILES) | cell count
Nc1ncn([C@@H]2O[C@H](CO)[C@@H](O)[C@H]2O)c(=O)n1 | 1840 and 2660 and 6640
CCCCCCNC(=O)n1cc(F)c(=O)[nH]c1=O | 3110 and 2180
COC1=CC(=O)C[C@@H](C)[C@]12Oc1c(Cl)c(OC)cc(OC)c1C2=O | 5720 and 7210 and 9240
Cc1ncc([N+](=O)[O-])n1CC(C)O (stereo not given) | 9820 and 10000 and 10600
N[C@@H](C(=O)N[C@@H]1C(=O)N2C(C(=O)O)=C(Cl)CS[C@H]12)c1ccccc1 | 9320 and 13200
CO[C@@]1(NC(=O)Cc2cccs2)C(=O)N2C(C(=O)O)=C(COC(N)=O)CS[C@@H]21 | 10300 and 10400 and 12700
CN(C)CCOC(c1ccc(Cl)cc1)c1ccccn1 (stereo not given) | 9460 and 9580 and 12300
Cc1onc(-c2c(Cl)cccc2Cl)c1C(=O)N[C@@H]1C(=O)N2[C@@H]1SC(C)(C)[C@@H]2C(=O)O | 10700 and 8620 and 13200
NS(=O)(=O)c1cc(C2(O)NC(=O)c3ccccc32)ccc1Cl (stereo not given) | 11400 and 10400 and 12300
CN(C)CCc1c[nH]c2ccc(C[C@H]3COC(=O)N3)cc12 | 13300
O=S(=O)(O)CCS | 10500 and 9730 and 12900
C/C=C/C(=O)N(CC)c1ccccc1C | 10100 and 13300 and 9700
COc1ccc(OC)c(C(O)CNC(=O)CN)c1 (stereo not given) | 10100 and 9420 and 12900
OC(CCN1CCCC1)(c1ccccc1)C1CCCCC1 (stereo not given) | 10400 and 10100 and 12200
O=C1C(CCS(=O)c2ccccc2)C(=O)N(c2ccccc2)N1c1ccccc1 (stereo not given) | 11300 and 8200 and 12500
CN1CCCC(n2nc(Cc3ccc(Cl)cc3)c3ccccc3c2=O)CC1 (stereo not given) | 6060 and 9430 and 10400
NCc1ccc(S(N)(=O)=O)cc1 | 11400 and 8940 and 13400
CC(C)(C)NCC(O)COc1cccc2c1C[C@H](O)[C@H](O)C2 (stereo not given in full) | 10900 and 12900

Experiment: compounds altering HSF1 focus formation in cells – imaging, Selleck Cancer Library (AID 1347162; in the data active = plate-normalised HSF1 focus index below about 0.46)
Details: human cells, HSF1 nuclear foci imaging, at 10 µM; SSMD: measured here: HSF1 foci SSMD mean; cell count: measured here: cell number; plate-normalised HSF1 focus index: stronger effect = lower value

Structure (SMILES) | SSMD | plate-normalised HSF1 focus index | cell count
O=c1[nH]cc(F)c(=O)[nH]1 | 2.14 | 1.12 (inactive) | 7020
Nc1ncn([C@@H]2O[C@H](CO)[C@@H](O)[C@H]2O)c(=O)n1 | 1.14 | 1.04 (inactive) | 7120
Cc1ccc(-c2cc(C(F)(F)F)nn2-c2ccc(S(N)(=O)=O)cc2)cc1 | -12.9 | 0.546 (inactive) | 5490
CN(CCOc1ccc(CC2SC(=O)NC2=O)cc1)c1ccccn1 (stereo not given) | 2.43 | 1.15 (inactive) | 7680

Experiment: blockers of cellular phospholipid synthesis – cell-based, LOPAC library, screen 4, primary screen (AID 1347384; call rule not given here)
Details: animal cells, phospholipid biosynthesis inhibition screen; at 10 µM

Structure (SMILES) | outcome
O=c1[nH]cc(F)c(=O)[nH]1 | inactive
CCc1cccc2c3c([nH]c12)C(CC)(CC(=O)O)OCC3 (stereo not given) | inactive
Nc1ncn([C@@H]2O[C@H](CO)[C@@H](O)[C@H]2O)c(=O)n1 | inactive
Cc1ccccc1C(OCCN(C)C)c1ccccc1 (stereo not given) | inactive
NC(=O)c1cnccn1 | inactive
CCCCCCNC(=O)n1cc(F)c(=O)[nH]c1=O | inactive
OCCN1CCN(CCCN2c3ccccc3Sc3ccc(C(F)(F)F)cc32)CC1 | inactive
COc1cc2nc(N(C)CCCNC(=O)C3CCCO3)nc(N)c2cc1OC (stereo not given) | inactive
Cc1ccc(-c2cc(C(F)(F)F)nn2-c2ccc(S(N)(=O)=O)cc2)cc1 | inactive
Cn1cnc([N+](=O)[O-])c1Sc1ncnc2nc[nH]c12 | inactive
CCCNCC(O)COc1ccccc1C(=O)CCc1ccccc1 (stereo not given) | inactive
Clc1ccc2c(c1)C(N1CCNCC1)=Nc1ccccc1O2 | inactive
NS(=O)(=O)c1cc2c(cc1Cl)NC=NS2(=O)=O | inactive

Experiment: MELAS cybrid and Rieske KO viability enhancers – cell-based, MELAS cybrids, Rieske KO mouse fibroblasts, CellTiter-Glo, primary screen (AID 1508586);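 note: z relative to plate mean and SD of compound and empty wells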
Details: MELAS cybrid survival, low glucose, CellTiter-Glo 48 h; stronger effect = higher value

Structure (SMILES) | z-score
O=c1[nH]cc(F)c(=O)[nH]1 | -0.415 (inactive) and 0.96 (inactive) and 1.17
CCc1nc(N)nc(N)c1-c1ccc(Cl)cc1 | -0.337 (inactive) and 1.11 (inactive)
CCc1cccc2c3c([nH]c12)C(CC)(CC(=O)O)OCC3 (stereo not given) | -0.968 (inactive)
Cc1ccccc1C(OCCN(C)C)c1ccccc1 (stereo not given) | -0.259 (inactive) and -1.08 (inactive)
Cc1ccc(C)c(OCCCC(C)(C)C(=O)O)c1 | -0.269 (inactive) and 0.233 (inactive) and 0.482 (inactive)
NC(=O)c1cnccn1 | -0.184 (inactive) and 0.644 (inactive)
CCCCCCNC(=O)n1cc(F)c(=O)[nH]c1=O | -0.365 (inactive) and -0.769 (inactive)
COC1=CC(=O)C[C@@H](C)[C@]12Oc1c(Cl)c(OC)cc(OC)c1C2=O | 1.78 (inactive)
Cc1ncc([N+](=O)[O-])n1CC(C)O (stereo not given) | -0.319 (inactive) and 0.295 (inactive) and -0.342 (inactive)
N[C@@H](C(=O)N[C@@H]1C(=O)N2C(C(=O)O)=C(Cl)CS[C@H]12)c1ccccc1 | 0.0553 (inactive)
CO[C@@]1(NC(=O)Cc2cccs2)C(=O)N2C(C(=O)O)=C(COC(N)=O)CS[C@@H]21 | 0.626 (inactive)
OCCN1CCN(CCCN2c3ccccc3Sc3ccc(C(F)(F)F)cc32)CC1 | -1.28 (inactive) and 0.571 (inactive)
CN(C)CCOC(c1ccc(Cl)cc1)c1ccccn1 (stereo not given) | 0.0234 (inactive)
Cc1onc(-c2c(Cl)cccc2Cl)c1C(=O)N[C@@H]1C(=O)N2[C@@H]1SC(C)(C)[C@@H]2C(=O)O | 0.18 (inactive)
COc1cc2nc(N(C)CCCNC(=O)C3CCCO3)nc(N)c2cc1OC (stereo not given) | -0.397 (inactive) and -0.012 (inactive)
NS(=O)(=O)c1cc(C2(O)NC(=O)c3ccccc32)ccc1Cl (stereo not given) | -0.366 (inactive)
CN(C)CCc1c[nH]c2ccc(C[C@H]3COC(=O)N3)cc12 | 0.816 (inactive)
Cc1ccc(-c2cc(C(F)(F)F)nn2-c2ccc(S(N)(=O)=O)cc2)cc1 | -0.312 (inactive) and 1.24 (inactive) and 1.08 (inactive)
CN[C@H]1CC[C@@H](c2ccc(Cl)c(Cl)c2)c2ccccc21 | -0.257 (inactive)

Structure (SMILES) | z-score
O=S(=O)(O)CCS | -0.16 (inactive) and 0.426 (inactive)
C/C=C/C(=O)N(CC)c1ccccc1C | -0.397 (inactive) and -0.423 (inactive)
COc1ccc(OC)c(C(O)CNC(=O)CN)c1 (stereo not given) | 0.0363 (inactive)
Cn1cnc([N+](=O)[O-])c1Sc1ncnc2nc[nH]c12 | 0.345 (inactive) and 1.98 (active)
c1ccc2[nH]c(-c3cscn3)nc2c1 | -0.164 (inactive) and 2.01 (active)
CCCNCC(O)COc1ccccc1C(=O)CCc1ccccc1 (stereo not given) | -0.438 (inactive) and -0.541 (inactive) and -0.854 (inactive)
NC(=O)N1c2ccccc2CC(=O)c2ccccc21 | -0.278 (inactive) and 0.355 (inactive) and 0.309 (inactive)
Cc1cn([C@H]2C[C@H](N=[N+]=[N-])[C@@H](CO)O2)c(=O)[nH]c1=O | 1.37 (inactive) and 1.42 (inactive)
CN(CCOc1ccc(CC2SC(=O)NC2=O)cc1)c1ccccn1 (stereo not given) | -0.369 (inactive) and -0.527 (inactive)
COc1ccccc1OCC(O)COC(N)=O (stereo not given) | -0.379 (inactive) and 0.493 (inactive)
OC(CCN1CCCC1)(c1ccccc1)C1CCCCC1 (stereo not given) | 0.381 (inactive)
O=C1C(CCS(=O)c2ccccc2)C(=O)N(c2ccccc2)N1c1ccccc1 (stereo not given) | 0.278 (inactive)
COC(=O)Nc1nc2ccc(C(=O)c3ccccc3)cc2[nH]1 | 0.18 (inactive) and -0.728 (inactive) and -2.21 (inactive)
CN1CCCC(n2nc(Cc3ccc(Cl)cc3)c3ccccc3c2=O)CC1 (stereo not given) | -0.451 (inactive) and -0.0693 (inactive)
NCc1ccc(S(N)(=O)=O)cc1 | 0.171 (inactive)
Clc1ccc2c(c1)C(N1CCNCC1)=Nc1ccccc1O2 | -0.224 (inactive) and 0.465 (inactive)
CC(C)(C)NCC(O)COc1cccc2c1C[C@H](O)[C@H](O)C2 (stereo not given in full) | 0.625 (inactive)
NS(=O)(=O)c1cc2c(cc1Cl)NC=NS2(=O)=O | -0.0786 (inactive) and 0.00114 (inactive)
